Results on seven compounds are retold here after PubChem BioAssay (Tox21).

Molecules are shown by their SMILES. Results filed as inconclusive are left out. Calls of active or inactive are those of the source. Unless noted, calls follow the shape of the dose curve; as a rule, active = well fitted curve in the direction sought with a large enough effect in the repeat runs; inconclusive = weak or mixed curves; inactive = no such curve, though single readings can be large; an effect the other way counts as inactive or inconclusive.

Test [1] is described as follows: A CellTox Green Cytotoxicity Assay to monitor cytotoxicity in HepG2 cells - 0 hour (AID 1224882). Also: nearly all actives have a fitted effect of over 35% in size. An outline of the steps: (§1)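 Measurements at 0, 8, 16, 24, 32 and 40 h of treatment captured CellTox Green fluorescence in HepG2 cells that had been co-plated with reagent and preincubated 5 h at 37 C/5% CO2.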
A short description of test [2]: A CellTox Green Cytotoxicity Assay to monitor cytotoxicity in HepG2 cells - 32 hour (AID 1224883). Also: nearly all actives have a fitted effect of over 50% in size. Also: potency is read from the fitted curve at half-maximal effect. The method in brief:
as §1

A short description of test [3]: qHTS RealTime-Glo MT Cell Viability Assay in HepG2 cells - 16 hour (AID 1224885). Also: nearly all actives have a fitted effect of over 50% in size. An outline of the steps:
(§2)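 Luminescence read-out: viable HepG2 cells reduce a prosubstrate to a NanoLuc substrate, giving a signal proportional to live cell number. Reads taken at 0, 8, 16, 24, 32 and 40 h of compound exposure at 37 C.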

Test [4] is described as follows: qHTS RealTime-Glo MT Cell Viability Assay in HEK293 cells - 24 hour (AID 1224886). Also: nearly all actives have a fitted effect of over 50% in size. Also: potency is read from the fitted curve at half-maximal effect. An outline of the steps:
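Nonlytic real-time viability readout: viable cells convert prosubstrate to NanoLuc substrate, giving luminescence proportional to live cell number. HEK293, 600 cells/well, compound added after 5 h, continuous culture at 37 C.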
In general terms: qHTS replaces the single test concentration by a dilution series.

Test [5] can be described thus: qHTS RealTime-Glo MT Cell Viability Assay in HEK293 cells - 8 hour (AID 1224887). Also: nearly all actives have a fitted effect of over 50% in size. Also: potency is read from the fitted curve at half-maximal effect. The method in brief: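 HEK293 + NanoLuc + prosubstrate, 600 cells/well; 5 h, 37 C/5% CO2; compound 23 nL in DMSO by pintool; 37 C; luminescence read at 0, 8, 16, 24, 32 and 40 h time points.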
The nature of test [6]: A CellTox Green Cytotoxicity Assay to monitor cytotoxicity in HEK293 cells - 16 hour (AID 1224888). Also: nearly all actives have a fitted effect of over 35% in size. The method in brief:
(§3)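 Tox21 screen in HEK293: membrane-impermeant cyanine dye fluoresces on binding dead-cell DNA; compound pinned 5 h post-seeding, plates held at 37 C, signal read repeatedly through 40 h.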

Test [7] is described as follows: qHTS RealTime-Glo MT Cell Viability Assay in HepG2 cells - 0 hour (AID 1224889). Also: nearly all actives have a fitted effect of over 50% in size. The method in brief: as §2
Test [8] is described as follows: A CellTox Green Cytotoxicity Assay to monitor cytotoxicity in HepG2 cells - 8 hour (AID 1224890). Also: nearly all actives have a fitted effect of over 45% in size. An outline of the steps:
as §1

A short description of test [9]: qHTS assay to identify small molecule antagonists of the estrogen receptor alpha (ER-alpha) signaling pathway using the BG1 cell line in the presence of 0.1 nM 17-beta-estradiol - cell viability counter screen (AID 1259241). Also: nearly all actives have a fitted effect of over 40% in size. An outline of the steps:
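Live-cell protease activity (CellTiter-Fluor fluorescence, 30 min) was read in the same wells after VM7Luc4E2 cells had been exposed to compounds with 0.1 nM 17beta-estradiol for 22 hr at 37C.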

The nature of test [10]: qHTS assay to identify small molecule antagonists of the androgen receptor (AR) signaling pathway using the MDA cell line in the presence of 0.5 nM R1881 - cell viability counter screen (AID 1259242). Also: nearly all actives have a fitted effect of over 45% in size. Also: potency is read from the fitted curve at half-maximal effect. The method in brief:
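Concentration-response screen of compounds for toxicity in MDA-kb2 reporter cells: 16 hr at 37C with 0.5 nM R1881, endpoint live-cell protease fluorescence measured in the reporter wells.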

Test [11] addresses Androgen receptor (Homo sapiens) (UniProt P10275). Description: qHTS assay to identify small molecule antagonists of the androgen receptor (AR) signaling pathway using the MDA cell line in the presence of 0.5 nM R1881 (AID 1259243). Also: nearly all actives have a fitted effect of over 50% in size. The method in brief:
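With R1881 held at 0.5 nM (final), compound effects on MMTV-luciferase expression in MDA-kb2 cells were scored by luminescence after a 16 hr, 37C incubation.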

Test [12] has as its target Estrogen receptor (Homo sapiens) (UniProt P03372). Put plainly: qHTS assay to identify small molecule antagonists of the estrogen receptor alpha (ER-alpha) signaling pathway using the BG1 cell line in the presence of 0.1 nM 17-beta-estradiol (AID 1259244). Also: nearly all actives have a fitted effect of over 50% in size. Also: potency is read from the fitted curve at half-maximal effect. The method in brief:
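Compounds were tested against 0.1 nM (final) 17beta-estradiol in VM7Luc4E2 cells, which express full-length ER-alpha and an ERE-luciferase reporter; luminescence was recorded following 22 h exposure.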

A short description of test [13]: qHTS assay to identify small molecule HDAC inhibitors (AID 1259364).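 Also: wild-type HCT-116 cells with endogenous class I/II HDAC activity; top concentration of the series differs between compounds; nearly all actives have a fitted effect of over 45% in size.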 The method in brief:
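Screening used wild-type human colon HCT-116 cells incubated overnight, dosed with compounds for 2 hours, and assayed with a homogeneous luminogenic HDAC I/II reagent for 30 minutes at room temperature.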

Test [14] in a line: qHTS assay to identify small molecule HDAC inhibitors - cell viability counter screen (AID 1259365). The method in brief: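 HCT-116 (wild type), 1,500 cells/well, overnight 37C/5% CO2; compound in DMSO 2hr; CellTiter-Glo 30min RT; luminescence read.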
Test [15] is described as follows: qHTS assay to identify small molecule agonists of the sonic hedgehog signaling (Shh) pathway (AID 1259368; calls by dose curve; also: nearly all actives have a fitted effect of over 15% in size; also: potency is read from the fitted curve at half-maximal effect). An outline of the steps: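 Hedgehog pathway agonism scored by increased firefly luciferase luminescence in 3T3Gli1-Luc cells treated 24 hr at 37 C; detection used a 30 min room-temperature reagent incubation.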
Test [16] in a line: qHTS assay to identify small molecule antagonists of the sonic hedgehog signaling (Shh) pathway (AID 1259369; calls by dose curve; also: nearly all actives have a fitted effect of over 45% in size; also: potency is read from the fitted curve at half-maximal effect). The method in brief:
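NIH/3T3 stable Gli1-Luc clone, 2,000 cells/well, 4hr settle; cpd + conditioned medium 24hr; Luc reagent 30min RT; luminescence.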

Test [17] can be described thus: A CellTox Green Cytotoxicity Assay to monitor cytotoxicity in HEK293 cells - 8 hour (AID 1224884). Also: nearly all actives have a fitted effect of over 35% in size. An outline of the steps: as §3
A short description of test [18]: qHTS assay to identify small molecule phospholipidosis (PLD) inducers (AID 1259344; active = well fitted curve in the direction sought with a large enough effect; an effect the other way counts as inactive or inconclusive). An outline of the steps: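 Cells (HepG2, 900 per well) attach for 4 h, receive LipidTOX Red and compound together, incubate 24 h at 37 C, are fixed 30 min with paraformaldehyde/Hoechst, then imaged at one site per well.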
Test [19] can be described thus: qHTS assay to identify small molecule agonists of the sonic hedgehog signaling (Shh) pathway - cell viability counter screen (AID 1259366). Also: nearly all actives have a fitted effect of over 50% in size. Also: potency is read from the fitted curve at half-maximal effect. An outline of the steps: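 CellTiter-Fluor fluorescence read-out, 1 hr at 37C, added after 23hr compound exposure. Cells: 3T3 Gli1-Luc, an NIH/3T3 clone with stably integrated Gli1-Luc reporter, plated 4hr before compound.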

Test [20] can be described thus: qHTS assay to identify small molecule antagonists of the sonic hedgehog signaling (Shh) pathway - cell viability counter screen (AID 1259367). Also: nearly all actives have a fitted effect of over 55% in size. Also: potency is read from the fitted curve at half-maximal effect. An outline of the steps:
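Cytotoxicity was assessed in parallel with Shh reporter activity by measuring live-cell protease fluorescence (CellTiter-Fluor) in NIH/3T3 cells stably carrying Gli1-Luc, treated with compound under conditioned medium stimulation for 23 hr plus 1 hr reagent incubation.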

Sequence of Estrogen receptor (Homo sapiens) (P03372 whole entry, looked up): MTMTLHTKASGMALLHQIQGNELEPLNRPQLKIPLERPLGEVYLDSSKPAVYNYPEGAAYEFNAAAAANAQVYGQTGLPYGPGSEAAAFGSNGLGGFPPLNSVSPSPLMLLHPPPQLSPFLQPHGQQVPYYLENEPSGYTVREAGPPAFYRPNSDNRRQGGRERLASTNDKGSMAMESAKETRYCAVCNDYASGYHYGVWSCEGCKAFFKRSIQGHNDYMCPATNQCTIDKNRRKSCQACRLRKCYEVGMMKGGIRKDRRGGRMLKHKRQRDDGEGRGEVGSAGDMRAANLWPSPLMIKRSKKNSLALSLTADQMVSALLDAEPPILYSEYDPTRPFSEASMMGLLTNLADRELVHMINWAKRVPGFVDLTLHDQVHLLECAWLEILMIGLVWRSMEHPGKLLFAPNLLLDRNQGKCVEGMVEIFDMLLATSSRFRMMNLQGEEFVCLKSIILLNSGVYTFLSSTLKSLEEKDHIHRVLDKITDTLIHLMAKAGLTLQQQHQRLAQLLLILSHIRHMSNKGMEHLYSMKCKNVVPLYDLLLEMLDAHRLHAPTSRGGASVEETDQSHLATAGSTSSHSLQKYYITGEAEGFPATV
Sequence of Androgen receptor (Homo sapiens) (P10275 whole entry, looked up): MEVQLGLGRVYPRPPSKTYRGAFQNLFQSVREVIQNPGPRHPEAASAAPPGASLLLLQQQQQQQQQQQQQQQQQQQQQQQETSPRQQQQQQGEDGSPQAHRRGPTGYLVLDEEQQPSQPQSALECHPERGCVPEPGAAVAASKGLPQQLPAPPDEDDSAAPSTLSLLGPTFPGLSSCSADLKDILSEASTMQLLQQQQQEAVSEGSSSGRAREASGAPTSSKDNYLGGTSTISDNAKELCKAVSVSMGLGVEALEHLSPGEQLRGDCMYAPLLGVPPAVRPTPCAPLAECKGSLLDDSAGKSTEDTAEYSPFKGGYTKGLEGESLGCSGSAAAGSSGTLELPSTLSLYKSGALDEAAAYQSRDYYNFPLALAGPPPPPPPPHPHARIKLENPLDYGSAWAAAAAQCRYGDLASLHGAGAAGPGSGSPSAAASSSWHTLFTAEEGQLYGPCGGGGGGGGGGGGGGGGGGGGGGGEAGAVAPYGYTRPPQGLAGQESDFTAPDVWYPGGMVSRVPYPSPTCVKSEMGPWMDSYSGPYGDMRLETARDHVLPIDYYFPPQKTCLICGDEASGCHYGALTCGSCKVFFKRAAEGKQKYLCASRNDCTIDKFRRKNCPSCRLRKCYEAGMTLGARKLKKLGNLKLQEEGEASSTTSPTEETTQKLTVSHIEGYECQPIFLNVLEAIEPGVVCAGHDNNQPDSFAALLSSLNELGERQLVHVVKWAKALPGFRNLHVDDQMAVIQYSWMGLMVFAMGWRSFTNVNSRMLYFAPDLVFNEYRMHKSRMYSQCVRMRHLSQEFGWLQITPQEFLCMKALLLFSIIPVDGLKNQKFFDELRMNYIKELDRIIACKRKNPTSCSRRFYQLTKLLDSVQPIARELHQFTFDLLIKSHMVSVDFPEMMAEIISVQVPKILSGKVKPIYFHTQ

On to `CCCC(C)CCC(C)=O` (stereo not given), for which the Potency result in test [1], in test [2], in test [3], in [4], in [5] and in [6] was “inactive” each time. The Potency entry in test [7], in test [8], in test [9], in test [10], in test [11] and in test [12] was “inactive” in each case. In addition, the Potency result in test [13], in [14], in test [15] and in test [16] was “inactive” throughout.
As to `O=C(Nc1ccc(Cl)cc1)Nc1ccc(Cl)c(C(F)(F)F)c1`, the Potency result in test [1], in test [17], in test [6], in test [7], in test [9] and in test [18] was “inactive” each time. Besides, the Potency entry in [14], in [19] and in test [15] was “inactive” in each case. Besides, the Potency in test [2] is 19 µM (active); in [4], 5.35 µM (active); in test [10], 11.9 µM (active); in test [12], 9.44 µM (active); in test [16], 7.5 µM (active).
In the case of `CC(=O)C=O`, the Potency entry in test [1], in test [2], in [3], in [4], in test [5] and in test [6] was “inactive” in each case. The Potency entry in [7], in [8], in [9], in test [10], in test [11] and in [12] was “inactive” in each case. In addition, the Potency result in test [13], in [14], in [19], in [15] and in test [16] was “inactive” in each case.
For the compound `O=C1OC(=O)c2cccc3cccc1c23`, the Potency entry in test [1], in test [2], in test [3], in test [4], in test [5] and in test [6] was “inactive” each time. Moreover, the Potency result in [7], in [8], in [9], in test [10], in test [12] and in test [13] was “inactive” throughout. The Potency result in test [14], in [19], in test [20], in test [15] and in test [16] was “inactive” each time.
On to `CCO[Si](C)(C)OCC`, for which the Potency entry in [1], in test [2], in test [3], in [4], in test [5] and in test [6] was “inactive” each time. Moreover, the Potency entry in [7], in test [8], in test [9], in test [10], in test [11] and in test [12] was “inactive” throughout. Moreover, the Potency entry in test [13], in test [14], in test [19], in test [20], in [15] and in test [16] was “inactive” each time.
`C=CC(=O)OCCOCC(CC)(COCCOC(=O)C=C)COCCOC(=O)C=C`: the Potency result in [1], in test [17], in [6], in [7], in test [8] and in test [13] was “inactive” in each case. The Potency in test [2] was 25.6 µM (active); in test [4] it was 16.1 µM (active); in test [19], 5.67 µM (active); in test [20], 7.14 µM (active); in test [15] it was 16 µM (active).
`CCCCCCC(C)Nc1ccc(Nc2ccccc2)cc1` (stereo not given): the Potency result in test [1], in [2], in test [17], in [6], in test [9] and in [10] was “inactive” in each case. In addition, the Potency entry in test [13], in test [14] and in [15] was “inactive” in each case. For the same compound, the Potency in test [4] was 21.9 µM (active); in test [5], 19.5 µM (active); in [16], 27.3 µM (active).
